# Records with an inconclusive call do not appear. Where a call stands in place of a potency, no number is given. Activity calls are given as the source filed them. The call rests on the fitted dose curve; in most records, active means well fitted curve in the direction sought with a large enough effect; inconclusive means small, poorly fitted or top-dose-only effect, or effect the other way, or another doubt; inactive means no such curve, though single readings can be large or run the other way.
# Assay: Secondary Assay for lipid storage modulators: Hela cell LDSA assay for probe SAR
# Settings: HeLa lipid droplet accumulation, BODIPY 493/503 cytometry, oleate-fed; series mostly up to 46.1 µM
# From the text: NIH Molecular Libraries Probe Production Centers Network [MLPCN] NIH Chemical Genomics Center [NCGC] MLPCN Grant: 1 R03 MH085686-01 Assay Submitter (PI): Beller, Mathias; Max-Planck-Institut fur Biophysikalische Chemie NCGC Assay Overview: Storing lipids as a reservoir for energy or the anabolism of elementary metabolites is a common feature of probably all cells and is conserved from bacteria to humans. The universal cellular lipid storage organelle is the so-called lipid storage droplet (LD). Although ubiquitous, LDs share a simple structure composed of a hydrophobic core that harbors the storage lipids, which is shielded by a droplet-specific phospholipid monolayer to which proteins are attached. The current model of LD biogenesis involves an incorporation of the lipid core into the membrane leaflets of the endoplasmic reticulum (ER) followed by a subsequent budding-like maturation of a LD, which ultimately pinches off. Once released, LD volume can increase by localized lipogenesis or fusion of existing droplet. Storage lipids are re-mobilized enzymatically by lipase activity. Lipase regulation in the adipocyte is heavily studied and involves multiple components including catecholamine signaling, the LD-associated proteins Perilipin and comparative gene identification (CGI-58) and at least two lipases named hormone sensitive lipase (HSL) and adipocyte triglyceride lipase (ATGL). LD regulation outside of the adipocyte is poorly understood and only few components are known. However, there is an urgent need to learn more about ectopic fat depots as mislocalized storage of lipids, for example in the liver or muscle, is an eminent health problem associated with insulin resistance or the metabolic syndrome.
# NCGC Assay Protocol Summary: The assay was performed with Hela cells, using an oleic acid feeding protocol similar to the S3 assay. We dispensed 4 uL of cells to give 700 cells/well into Greiner bio-one 1,536-well plates (black walled, clear bottom). Triacsin C (Sigma-Aldrich T-4540), an inhibitor of long-chain fatty acyl CoA synthetase that blocks synthesis of triglycerides, was used as a positive control for lipid under-storage using a final concentration of 20 uM. The orexin antagonist, SB408124 - previously identified to stimulate lipid over-storage, was used as a positive control for lipid over-storage using a final concentration of 20 uM. A total of 23 nL of compound solution of different concentrations were transferred to the assay plates using a Kalypsys pin tool equipped with a 1,536-pin array containing 10-nL slotted pins (FP1S10, 0.457-mm diameter, 50.8 mm long; V&P Scientific). One microliter of oleic acid was added (400 uM final concentration), and the plate was lidded with stainless steel rubber gasket lined lids containing pinholes. After 18-24 h incubation at […] and 95% humidity, 4 uL of the dyes BODIPY 493/503 (Molecular Probes) and the Cell Tracker Red CMTPX dye (Molecular Probes) were added to the wells to stain lipid droplets and enumerate cell number, respectively. Fluorescence was detected by excitation of the fluorophores with a 488-nm laser on an Acumen Explorer (TTP Lab Tech). The total intensity in channel 2 (500-530 nm) reflected lipid droplet accumulation. Cells were detected using channel 3 (575-640 nm) with 5-um width and 100-um depth filters. The ratio of the number of objects in PMT channel 2 over the number of objects in PMT channel 3 was also calculated. Percent activity was computed relative to an internal control (100% inhibited lipid droplet deposition due to the presence of 20 uM Triacsin C), which was added to 32 wells/plate.
row,Compound,Potency
1,O=C(Cc1ccccc1)NC1CCCc2c1cnn2-c1ccc(F)cc1F (stereo not given),inactive
2,COc1ccc(-c2cnc(SCC(=O)Nc3nc(C)cs3)n2Cc2ccco2)cc1,inactive
3,CCOc1ccc(CCNC(=O)c2cc3sc(CC)cc3n2C)cc1OCC,0.217 µM (active)
4,COc1ccc(-c2cnc(SCC(=O)Nc3nccs3)n2Cc2ccccc2)cc1,inactive
5,COc1ccc(CCNC(=O)c2cc3sccc3n2Cc2ccc(Cl)cc2)cc1OC,inactive
6,O=C(NC1CCCc2c1cnn2-c1ccc(F)cc1F)c1ccccc1 (stereo not given),inactive
7,O=C(NC1CCCc2c1cnn2-c1ccc(F)cc1F)c1ccn[nH]1 (stereo not given),inactive
8,O=C(NC1CCCCC1)NC1(C(=O)N2CCCC2)CCCCC1,inactive
9,Cc1ccc(-c2cnc(SCC(=O)Nc3nc(C)cs3)n2Cc2ccco2)cc1,inactive
10,O=C(NC1CCCc2c1cnn2-c1ccc(F)cc1F)C1CCCCN1 (stereo not given),inactive
11,CN(C)CC(=O)NC1CCCc2c1cnn2-c1ccc(F)cc1F (stereo not given),inactive
12,CCOc1ccc(CCNC(=O)c2cc3sccc3[nH]2)cc1OCC,inactive
13,O=C(NC1CCCc2c1cnn2-c1cc(F)cc(F)c1)c1cccc2nccnc12 (stereo not given),8.65 µM (active)
14,CCOC(=O)C1CCN(C(=O)C2(NC(=O)NCc3ccccc3)CCCCC2)CC1,inactive
15,COc1ccc(CCNC(=O)c2cc3sccc3n2Cc2ccccc2)cc1OC,inactive

# — PubChem BioAssay AID488900 (National Center for Advancing Translational Sciences (NCATS), 2010)
